From PubChem BioAssay (NCI) come the findings set out here.

SMILES strings stand for the structures. The panel holds about 83,000 compounds, 20% with a hit somewhere; the sample as a whole holds those more often.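 A percent growth of 40 corresponds to 60% growth inhibition; 0 means no net growth; -100 means all cells died. Active threshold: below 10.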 Unmarked numbers belong to inactive results. Calls of active or inactive are those of the source.

In this assay the test system is MDA-MB-468 breast. Description: NCI-60 one-dose screen, 48 h (100 = growth as untreated, 0 = no growth, -100 = all killed). As to conditions: 10 µM unless noted.
Take `Cc1cc(O)cc(-c2c(-c3ccnc(-c4cccnc4)c3)cnn2C)c1`: the growth was 48.1%. As to `CC(=O)/C(=C/c1ccc(Br)cc1)C(=O)c1ccccc1`, the growth was 92.3%. As for `FC(F)(F)c1ccc(-c2cnc(Cl)nc2N2CCC3(CC2)OCCO3)cc1`, the growth is 103%.

For the molecule `CC(C)(C)c1ccc(/C=C/C(=O)Nc2ccc(O)cc2)cc1`, the growth was 92.2%. Take `CC(C)(N)CO[C@H]1C[C@H]2CC[C@@]1(C)C2(C)C`: the growth is 84%. Under `Cc1cn2c(/C=C3/C(=O)Nc4c3ccc3ccccc43)c(C(F)(F)F)nc2s1` stands 7.93% (active); under `Fc1ccc2[nH]cc(-c3nonc3-c3c[nH]c4ccc(Br)cc34)c2c1`, 44.3%. Under `CC(=O)/C(=C/c1cccc(Cl)c1)C(=O)c1ccccc1` stands 99.2%; under `COc1cccc(CC(C)=C(c2ccc(OCCN3CCCCC3)cc2)c2ccc(OCCN3CCCCC3)cc2)c1`, -82.8% (active); under `CCN1C(=O)N(CC)C2C1NN=c1s/c(=C\c3cccc([N+](=O)[O-])c3)c(=O)n12` (configuration not stated), 3.95% (active). Next, `COc1cc(-c2nn(-c3ccccc3)cc2-c2ccnc(NCCNS(=O)(=O)c3ccc(Cl)cc3)n2)ccc1Cl`: 31.2%.

Turning to `FC(F)(F)Sc1ccc(/C=C/c2cc(/C=C/c3ccc(SC(F)(F)F)cc3)n(-c3ccccc3)n2)cc1`, the growth is 95.8%.

Consider `O=C1OC(Cc2ccccc2)C1c1ccccc1` (configuration not stated), for which the growth was 97.4%. On to `c1ccc(C2Cc3ccccc3C2=NC2CCCCC2)cc1` (configuration not stated), for which the growth is 111%.

Consider `Nc1nc(SCc2cccnc2)c2ncn(C3OC(CO)C(O)C3O)c2n1` (configuration not stated), for which the growth was 97.4%. Next, `C[C@H]1[C@H](C)CC[C@]2(CO)CC[C@]3(C)C(=CC[C@@H]4[C@@]5(C)CCCNC(C)(C)[C@@H]5CC[C@]43C)[C@H]12`: -78.6% (active); `CN(C)CCC(CCN(C)C)(C(=O)O)c1ccccc1`: 102%; `Cc1cc(=O)oc2cc(Oc3nc(-c4ccc(Cl)cc4)cn4c(-c5ccc(Cl)cc5)cnc34)ccc12`: 84.8%. Consider `CC(COC(=O)c1ccccc1)N1CC2CCC(C1)O2` (configuration not stated), for which the growth was 103%. For the molecule `O=C1c2cccc3cccc(c23)C(=O)N1Nc1nc(NC2CCCCC2)nc(N2CCOCC2)n1`, the growth was 114%. As to `CCCCCC1CCCCN1C(=O)OCC` (configuration not stated), the growth is 150%. Consider `Nc1n[nH]c2ccc([C@@H]3Nc4ccc5[nH]ncc5c4[C@H]4C5C=CC(C5)[C@@H]34)cc12` (some centres not stated), for which the growth is -12.2% (active). Under `COc1ccc(-c2noc(N)c2-c2cc(OC)c3c(c2)OCO3)cc1` stands 25.6%. Next, `COc1ccc(Br)c(/C=C2\SC(=Nc3ccc(O)cc3)NC2=O)c1`: 85%; `COc1cc(C2CC(c3cccc(Nc4ccncc4)c3)=NN2c2ccc(Cl)cc2)cc(OC)c1OC` (configuration not stated): 10.3%; `O=C(CSc1ccc(Cl)cc1)Nc1ccc(-c2nc3ccccc3s2)c(Cl)c1`: 52.1%. In the case of `c1ccc2c[n+](Cc3ccc4ccccc4n3)ccc2c1`, the growth is -0.701% (active).
